What all share (format): functional
For experiment [1], the target named is Solute carrier family 2, facilitated glucose transporter member 1 (Homo sapiens) (UniProt P11166). Briefly: ST_JUDE_LEISH: Cytotoxicity at 2uM final concentration against transgenic Leishmania Mexicana promastigotes LmGLUT1 that are glucose transport deficient and complemented with the human glucose transporter GLUT1. Activity is measured by DNA content using SYBR green in vitro.

The target of experiment [2] is Hexose transporter 1 (Plasmodium falciparum) (UniProt O97467). Briefly: ST_JUDE_LEISH: Cytotoxicity at 2uM final concentration against transgenic Leishmania Mexicana promastigotes LmPfHT that are glucose transport deficient and complemented with the Plasmodium falciparum hexose transporter. Activity is measured by DNA content using SYBR green in vitro.
Experiment [3] deals with Glucose transporter (Leishmania mexicana) (UniProt O61059). Briefly: ST_JUDE_LEISH: Cytotoxicity at 2uM final concentration against transgenic Leishmania Mexicana promastigotes LmGT2 that are glucose transport deficient and complemented with the L. Mexicana glucose transporter 2. Activity is measured by DNA content using SYBR green in vitro.

Sequence of Solute carrier family 2, facilitated glucose transporter member 1 (Homo sapiens) (P11166 whole entry): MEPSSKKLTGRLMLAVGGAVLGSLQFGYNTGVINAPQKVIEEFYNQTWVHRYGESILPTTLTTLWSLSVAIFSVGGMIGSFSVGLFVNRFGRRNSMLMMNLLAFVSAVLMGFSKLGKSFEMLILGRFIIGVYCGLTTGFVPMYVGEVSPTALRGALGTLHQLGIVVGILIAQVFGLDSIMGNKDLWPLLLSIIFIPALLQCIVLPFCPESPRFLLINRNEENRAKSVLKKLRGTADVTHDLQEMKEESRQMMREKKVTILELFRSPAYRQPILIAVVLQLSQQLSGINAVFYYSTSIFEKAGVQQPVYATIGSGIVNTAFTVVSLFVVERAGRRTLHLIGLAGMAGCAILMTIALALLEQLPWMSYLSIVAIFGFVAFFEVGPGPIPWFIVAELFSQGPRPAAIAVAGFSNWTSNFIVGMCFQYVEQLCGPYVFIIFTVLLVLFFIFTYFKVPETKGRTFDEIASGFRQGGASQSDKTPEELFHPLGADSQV

As for `COc1ccc(OCCCON2C(=N)N=C(N)NC2(C)C)cc1`, the inhibition in experiment [1] amounted to 5%; in experiment [2], 1.09%; in experiment [3], 1.17%.
For `CCCCCCNC(=O)C1Cc2c([nH]c3ccc(Br)cc23)C2(CCN(Cc3ccccc3)CC2)N1` (stereo not drawn) the same measures were 45.6%, 15.5% and 30.9%.
In the case of `Fc1ccccc1C=NN=c1cc[nH]c2ccccc12`, the results for the inhibition in experiment [1], in experiment [2] and in experiment [3] were 4.61%, 4.39% and 4.15%, respectively.
Turning to `CC(=O)Nc1ccc(CN2CCC(NC(=O)c3ccc(-c4cccc(F)c4)s3)CC2)cc1`, the results for the inhibition in experiment [1], in experiment [2] and in experiment [3] were 1.73%, 0.06% and 0.34%, respectively.
As to `NC12CC3CC(CC(C3)C1)C2`, the results for the inhibition in experiment [1], in experiment [2] and in experiment [3] were 5.47%, 5.42% and 4.45%, respectively.
For `CS(=O)(=O)c1ccc(CCNCc2ccc(-c3ccc(CNC4CCN(Cc5ccccc5)CC4)cc3)nc2)cc1`, in that order: -0.83%, -1.16% and -2.69%.
Take `COc1ccc2ccccc2c1CCCCN1CCN(CC(c2ccc(F)cc2)N2CCC(N3CCCC3)CC2)CC1` (stereo not drawn): the inhibition in experiment [1] was 3.25%; in experiment [2] it was 3.63%; in experiment [3], 7.05%.
On to `COc1ccc(NC(=O)/C=C/c2ccc(Oc3ccccc3Cl)c([N+](=O)[O-])c2)cc1OCCN(C(C)C)C(C)C`, for which the inhibition in experiment [1] was -0.7%; in experiment [2], -0.91%; in experiment [3], -1.59%.
For `Cc1cc(CN2CC[C@H](NC(=O)c3ccc(Cl)c(Cl)c3)C2)ccc1OC1CCN(Cc2ccccc2)CC1` the same measures were 11%, 8.06% and 8.04%.
As to `Cc1[nH]c(C)c(-c2ccc(-c3cccc(OC(F)(F)F)c3)nc2)c(=O)c1Cl`, the inhibition in experiment [1] was -1.57%; in experiment [2], 0.86%; in experiment [3], -0.63%.
For `FC(F)(F)c1ccc(-c2ccc(CNC3CCN(CCN4CCOCC4)CC3)cc2)cc1` the same measures were 1.09%, 0.81% and 3.26%.
With `Cc1cc(NC2CCN(CC3CCCCC3)CC2)nc(Nc2ccccc2Cl)n1`, the results for the inhibition in experiment [1], in experiment [2] and in experiment [3] were 2.86%, 6.27% and 0.85%, respectively.
For `O=S(=O)(NC1CCN(c2ccnc3cc(Cl)ccc23)C1)c1ccc(F)cc1` (stereo not drawn) the same measures were 0.47%, 1.68% and 1.83%.
For `CCCCCCCC1=NN2C(=N)C(=Cc3cc(Br)c(OCc4ccc(F)cc4)c(OCC)c3)C(=O)N=C2S1` the same measures were 3.23%, 3.17% and 2.47%.
As for `CN1CCc2cc(NS(=O)(=O)c3ccc(-c4ccc(Cl)s4)cc3)c(N3CCCCC3)cc2CC1`, the values for the inhibition in experiment [1], in experiment [2] and in experiment [3] were -0.61%, 0.7% and -2.07%, respectively.
For `Cc1cccc2nc(-c3ccc(-c4ccc(CN5CCN(CCC#N)CC5)cc4)cc3)[nH]c12` the same measures were 15.7%, 14.1% and 11.8%.
For `O=S(=O)(c1cc(Cl)sc1Cl)N(CCC(O)(C(F)(F)F)C(F)(F)F)Cc1cccc(O)c1`, in that order: 0.79%, 0.45% and 2.62%.
For `CCN1CCC(N(Cc2ccc(-c3ccc(C(F)(F)F)s3)cc2)C(=O)Cn2c(CCc3cccc(F)c3F)nc(=O)c3ccccc32)CC1`, in that order: 6.57%, 5.93% and 5.76%.
Regarding `COc1cccc2cc(C(=O)N[C@@H](CC(C)C)C(=O)N[C@H](C=NN(C)C(=O)OC(C)(C)C)Cc3ccccc3)oc12`, the inhibition in experiment [1] is 5.65%; in experiment [2] it was 7.62%; in experiment [3], 5.03%.
Take `O=C(c1ccccc1)N1CCC[C@](CCCN2CCN(c3ccccc3O)CC2)(c2ccc(Cl)c(Cl)c2)C1`: the inhibition was determined as 5.1% in experiment [1], 4.13% in experiment [2] and 5.99% in experiment [3].
Consider `Cc1cccc2nc(-c3cccc(-c4cccc(NC(=O)Nc5ccsc5)c4)c3)[nH]c12`, for which the figures for the inhibition in experiment [1], in experiment [2] and in experiment [3] were 4.96%, 4.46% and 6.15%, respectively.
For `COc1ccc2[nH]c(C)cc(=NN=Cc3ccccc3Cl)c2c1`, in that order: 5.14%, 5.23% and 1.92%.
For `Cc1ccc(C(=O)Nc2cccc(CN3CCCN(Cc4ccc(O)cc4)CC3)c2)cc1` the same measures were 1.89%, 0.24% and -7.6%.
For `Cc1cccc2nc(-c3cccc(-c4ccc(NC(=O)COc5ccccc5C(N)=O)cc4)c3)[nH]c12` the same measures were 4.4%, 4.11% and 5.02%.
As to `NC1CCCN(Cc2ccc(-c3cccc(-c4nc5cc(F)ccc5[nH]4)c3)cc2)C1` (stereo not drawn), the results for the inhibition in experiment [1], in experiment [2] and in experiment [3] were -0.79%, 0.23% and -1.33%, respectively.
Turning to `CN(c1ccccc1)S(=O)(=O)c1cccc(NC(=O)c2ccc(-n3ccnc3)c([N+](=O)[O-])c2)c1`, the results for the inhibition in experiment [1], in experiment [2] and in experiment [3] were 2.91%, 3.61% and 0.73%, respectively.
For `CN(C)CCN(C)Cc1ccc(-c2ccc3c(Nc4ccc(Cl)cc4F)ccnc3c2)o1` the same measures were 1.16%, 2.08% and 2.79%.
As for `CCCc1ccc(S(=O)(=O)NC2CCN(c3ccnc(Nc4ccc(F)cc4)n3)C2)cc1` (stereo not drawn), the inhibition in experiment [1] worked out at 0.73%; in experiment [2] it was 0.26%; in experiment [3], 1.48%.
For `COc1ccc(-c2cc(C(=O)Nc3ccc4[nH]c(-c5ccccc5)nc4c3)[nH]n2)cc1`, in that order: 13.1%, 12% and 14.1%.
For `FC(F)(F)c1ccc2[nH]c(-c3ccc(-c4ccc(CNCC5CCCO5)cc4)cc3)nc2c1` (stereo not drawn), in that order: 3.49%, 2.61% and 1.84%.
For `CC1CN(Cc2cccc(C#N)c2)CCN1c1ccc(NC(=O)c2cccs2)cc1` (stereo not drawn), in that order: 6.93%, 7.96% and 4.53%.
Turning to `COc1cc(Cc2cnc(N)nc2N)cc(OC(C)C)c1OC`, the inhibition in experiment [1] is -0.55%; in experiment [2] it was 0.72%; in experiment [3] it was -0.54%.
With `COc1ccc2[nH]cc(C3CCN(CCC4CCN(C(=O)/C=C/c5ccc(Cl)c(Cl)c5)CC4)CC3)c2c1`, the inhibition in experiment [1] worked out at 2.88%; in experiment [2], 1.24%; in experiment [3], 1.93%.
With `O=C(Nc1cccc(N2CCC(NCCCn3ccnc3)CC2)c1)c1cccc(C(F)(F)F)c1`, the inhibition is 0.98% in experiment [1], -0.71% in experiment [2] and 3.8% in experiment [3].
For `N#Cc1ccc2c(c1)CCN(CCC1CCC(NC(=O)/C=C/c3ccc4[nH]ccc4c3)CC1)CC2` (stereo not drawn) the same measures were 1.65%, 0.57% and 0.13%.
For `COc1cc(NC(=O)c2cc3c(C)nn(-c4cccc(C(F)(F)F)c4)c3s2)cc(OC)c1OC` the same measures were 0.22%, 1.29% and 2.46%.

For the origin of these results see ChEMBL document CHEMBL3433997, “St. Jude Leishmania screening dataset” (2016).
